KLF5 inh – kruppel-like factor 5 inhibition | hit rate 0.23% among 290,000 | inhibition, % at 5 µM | DLD-1 KLF5 promoter-luciferase reporter, luminescence;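 active means inhibition above a per-plate limit of that plate's mean compound inhibition plus 3 SD, cut at about 60% in these data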;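 further: higher means less KLF5 promoter-driven luciferase light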
SKKanGAS inh – inhibitors of SKKanGAS S. pyogenes growth in kanamycin (SK-promoter or general growth effect); BacTiter-Glo, 6 h; inhibition, % at 7.5 µM; hit rate 1.3% among 300,000; AID 1662;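 active means mean replicate score, as percent of positive control median, at least 50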;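 further: strain carries kanamycin resistance gene driven by streptokinase promoter and grows in 40 µg/ml kanamycin; loss of luminescence reflects streptokinase promoter inhibition or plain growth inhibition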
CSC inhib – blocks cancer stem cells. hit rate 1.1% among 300,000. inhibition, % at 7.5 µM. cancer stem cell-like cells viability, luminescence; in the data active means inhibition above about 75%; tested in HMLE shEcad cells
aSyn UTR inh – 5' untranslated region of α-synuclein, MLPCN primary screen | alpha-synuclein 5'UTR reporter, inhibitor activity | inhibition, % (tested at 7.5 µM) | hit rate 0.82% among 300,000; in the data active means inhibition above about 60%;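 further: H4 neuroglioblastoma cells stably carrying SNCA 5'UTR luciferase fusion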
IEC-6 tox-1 – kills IEC-6 intestinal cells in KLF5 counter-screen. hit rate 0.78% among 290,000. inhibition, % at 5 µM. IEC-6 cytotoxicity, luminescence viability
KLF5 inh confirm – KLF5 inhibition, confirmation assay. DLD-1 KLF5 promoter firefly luciferase reporter, luminescence. AID 1834. inhibition, % at 4 µM. shares compounds with KLF5 inh. hit rate 79% among 610;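 active means inhibition above a set limit taken from the earlier primary screen, cut at about 63% in these data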
IEC-6 tox-2 – rat IEC-6 cytotoxicity, KLF5 inhibitor counter-screen | shares compounds with KLF5 inh | AID 1905 | inhibition, % at 4 µM | IEC-6 rat intestinal cells, viability luminescence | hit rate 56% among 610; in the data active means inhibition above about 23%;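 further: cells exposed to compounds for 48 hours before viability read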
IEC-6 tox confirm – confirmation of cytotoxic compounds in rat IEC-6 intestinal epithelial cells. shares compounds with IEC-6 tox-1. IEC-6 rat intestinal epithelial viability, luminescence. inhibition, % at 5 µM. hit rate 63% among 1,900. AID 1907
Numbers stand for hits; ! = not active in a repeat. Hits are enriched below; roughly 3% of the tested compounds scored in any of these assays. Unless noted, no stated cut-off is given here; in the data, active means inhibition above about 22%; inactive means the rest.

Results for CCN1CCN(S(=O)(=O)c2ccc(Cl)c(C(=O)Nc3ccc(C(=O)N(CC)CC)cc3)c2)CC1 ?
KLF5 inh: inactive; SKKanGAS inh: inactive; CSC inhib: inactive; aSyn UTR inh: inactive; IEC-6 tox-1: inactive

Results for O=C1CC(N2CCC(n3c(=O)[nH]c4ccccc43)CC2)C(=O)N1c1ccc(F)cc1 (centres undefined) ?
KLF5 inh: inactive; SKKanGAS inh: inactive; CSC inhib: inactive; aSyn UTR inh: inactive; IEC-6 tox-1: inactive

Results for C[C@H]1CCC/C=C/C2C[C@H](O)CC2[C@H](O)/C=C/C(=O)O1 (some centres undefined) ?
KLF5 inh: 101; SKKanGAS inh: inactive; CSC inhib: 113; aSyn UTR inh: 100; IEC-6 tox-1: 99; KLF5 inh confirm: 110; IEC-6 tox-2: 102; IEC-6 tox confirm: 102

What do the screens show for `C=C1[C@@H](C)[C@H]2[C@H](Cc3ccccc3)NC(=O)[C@]23OC(=O)/C=C/[C@H](O)CCC[C@@H](C)C/C=C/[C@H]3[C@@H]1O`?
KLF5 inh: inactive; SKKanGAS inh: inactive; CSC inhib: inactive; aSyn UTR inh: 109; IEC-6 tox-1: 87; IEC-6 tox confirm: 85

How did Cc1cc(O)c2c(c1)OC(C)(C)C1=C2CC(C)CC1 (centres undefined) do in these assays?
KLF5 inh: inactive; SKKanGAS inh: inactive; CSC inhib: inactive; aSyn UTR inh: inactive; IEC-6 tox-1: inactive

What do the screens show for `O=C(O)C1C2CC3CC(C2)CC1(n1ncc(N2CCC4(CC2)OCCO4)c(Cl)c1=O)C3` (centres undefined)?
KLF5 inh: inactive; SKKanGAS inh: inactive; CSC inhib: inactive; aSyn UTR inh: inactive; IEC-6 tox-1: inactive

How did COc1ccc(N/N=C/c2c(O)n(-c3ccc(C)c(C)c3)c(=O)[nH]c2=O)cc1 do in these assays?
KLF5 inh: inactive; SKKanGAS inh: inactive; CSC inhib: 117; aSyn UTR inh: inactive; IEC-6 tox-1: inactive

What do the screens show for `Cc1ccc2c(c1)N(C(=O)CCC(=O)N1CCC3(CC1)OCCO3)CCO2`?
KLF5 inh: inactive; SKKanGAS inh: inactive; CSC inhib: inactive; aSyn UTR inh: inactive; IEC-6 tox-1: inactive

Results for CC(=O)O[C@@]12CO[C@@H]1C[C@H](O)[C@@]1(C)C(=O)[C@H](O)C3=C(C)[C@@H](OC(=O)[C@H](O)[C@@H](NC(=O)c4ccccc4)c4ccccc4)C[C@@](O)([C@@H](OC(=O)c4ccccc4)C12)C3(C)C (some centres undefined) ?
KLF5 inh: inactive; SKKanGAS inh: inactive; CSC inhib: inactive; aSyn UTR inh: 114; IEC-6 tox-1: 92; IEC-6 tox confirm: 71

Results for COC(=O)C(O)(c1ccc(N(C)C)cc1)C(F)(F)F (centres undefined) ?
KLF5 inh: inactive; SKKanGAS inh: inactive; CSC inhib: inactive; aSyn UTR inh: inactive; IEC-6 tox-1: inactive

How did O=C1NC(=S)NC(=O)C1=Cc1ccc(OCC(=O)N2CCCC2)cc1 do in these assays?
KLF5 inh: inactive; SKKanGAS inh: inactive; aSyn UTR inh: inactive; IEC-6 tox-1: inactive

What do the screens show for `C/C(=N\NC(=O)c1ccccc1O)c1c(O)n(Cc2ccccc2)c(=O)[nH]c1=O`?
KLF5 inh: inactive; SKKanGAS inh: inactive; CSC inhib: inactive; aSyn UTR inh: inactive; IEC-6 tox-1: inactive

What do the screens show for `COc1ccc(N/N=C/c2c(O)n(-c3cccc(C)c3)c(=O)[nH]c2=O)cc1`?
KLF5 inh: inactive; SKKanGAS inh: inactive; CSC inhib: 95; aSyn UTR inh: inactive; IEC-6 tox-1: inactive

Results for C[C@H]1CCC[C@@H](O)CCC/C=C/c2cc(O)cc(O)c2C(=O)O1 ?
KLF5 inh: inactive; SKKanGAS inh: inactive; aSyn UTR inh: inactive; IEC-6 tox-1: inactive

Results for Cc1cccc(N2C(=O)NC(=O)/C(=C\c3cccn3-c3ccc(Cl)cc3)C2=O)c1 ?
KLF5 inh: inactive; SKKanGAS inh: inactive; CSC inhib: inactive; aSyn UTR inh: inactive; IEC-6 tox-1: inactive

How did NS(=O)(=O)c1ccc(N=Cc2c(O)n(C3CCCCC3)c(=O)n(C3CCCCC3)c2=O)cc1 do in these assays?
KLF5 inh: inactive; SKKanGAS inh: 51; CSC inhib: 90; aSyn UTR inh: inactive; IEC-6 tox-1: inactive

Results for CCCCn1c(O)c(C(C)=Nc2ccc(OCC)cc2)c(=O)[nH]c1=O ?
KLF5 inh: inactive; SKKanGAS inh: 65; CSC inhib: inactive; aSyn UTR inh: inactive; IEC-6 tox-1: inactive

How did Cc1nc2c(=O)n(C)c(=O)nc-2n(C)n1 do in these assays?
KLF5 inh: 105; SKKanGAS inh: 78; CSC inhib: inactive; aSyn UTR inh: 115; IEC-6 tox-1: 102; KLF5 inh confirm: 115; IEC-6 tox-2: 96; IEC-6 tox confirm: 96

Results for CNc1cc(Cl)c2nonc2c1[N+](=O)[O-] ?
KLF5 inh: inactive; SKKanGAS inh: inactive; aSyn UTR inh: inactive; IEC-6 tox-1: 93; IEC-6 tox confirm: 37

How did Clc1ccc(CO/N=C(\Cn2ccnc2)c2ccc(Cl)cc2Cl)c(Cl)c1 do in these assays?
SKKanGAS inh: 96; CSC inhib: 103; aSyn UTR inh: inactive

How did COC(=O)C1=C(c2cccc(OC)c2OC)C[C@@H]2CC[C@H]1N2C(=O)NCc1cccc2ccccc12 do in these assays?
SKKanGAS inh: inactive; CSC inhib: inactive; aSyn UTR inh: inactive

What do the screens show for `O=C1C(=O)c2ccccc2-c2ccccc21`?
KLF5 inh: 106; SKKanGAS inh: 86; CSC inhib: 107; aSyn UTR inh: 119; IEC-6 tox-1: 103; KLF5 inh confirm: 114; IEC-6 tox-2: 101

What do the screens show for `C#CCOc1cc(C2C3=C(COC3=O)Nc3cc4c(cc32)OCO4)ccc1OC` (centres undefined)?
KLF5 inh: inactive; CSC inhib: inactive; aSyn UTR inh: 78; IEC-6 tox-1: 78; IEC-6 tox confirm: 57

Results for O=C(COC(=O)c1cccc(O)c1)Nc1ccc(Cl)cc1C(=O)c1ccccc1 ?
KLF5 inh: inactive; SKKanGAS inh: inactive; CSC inhib: inactive; aSyn UTR inh: inactive; IEC-6 tox-1: inactive
